Source: PubChem (National Center for Advancing Translational Sciences (NCATS))
BRCA1 expr up: activators of BRCA1 expression. MCF7-BRCA1-FFLuc reporter, luminescence, 48 h; response scale: scaled: vehicle 0%, 10 µM genistein 100%. Potency, µM (highest dose often 46.1 µM), usual class: activators. 1.1% of 380,000 active; note: nearly all actives have a fitted effect of over 80% in size
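MCF7 cells carrying a BRCA1-firefly luciferase reporter (2000 cells/well, phenol-red free MEM) were attached for 2 h at 37 °C, then given compounds for 48 h. Luminescence was read 15 min after luciferase reagent; activity normalized to genistein (10 microM) and DMSO.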
TCR activator: T cell receptor activation. primary human leukocytes, anti-CD3, IL-2 HTRF, 48 h. Potency, µM (doses to about 9.22 µM), most hits filed as activators. 330,000 tested, under 10 active. AID 504894
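Readout: HTRF IL-2, Eu-cryptate/d2 antibody pair, 320nm excitation, 665nm emission. Stimulus: a-CD3 beads, no co-stimulation. Cells: primary human leukocytes. Exposure: 48 hr with compound.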
Mito fusion yeast: inhibitors of mitochondrial division or activators of mitochondrial fusion; S. cerevisiae fusion-defective mutant growth rescue, CellTiterGlo 48 h; Potency, µM (doses to about 46.1 µM), usual class: activators; AID 485298; 0.23% of 320,000 active; note: nearly all actives have a fitted effect of over 45% in size
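Read-out: ATP-based luminescence (CellTiterGlo, 10 min ambient) reporting growth of fusion-defective ts yeast after 48 hours at 37C on glycerol/ethanol YPEG medium in the presence of compound.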
IL-2 act: IL-2 activation | AID 652025 | 0.065% of 360,000 active | IL-2 activation reporter assay, cell-based qHTS; stimulated with anti-CD3/CD4/CD28 beads; in transgenic mouse T cells | activation, % (series mostly up to about 46 µM); in the data active = activation above about 50%; inconclusive = mostly about 30% to 49%
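EGFP and DsRed fluorescence is measured by plate cytometry in unstimulated transgenic mouse T cells exposed to compound for 60 minutes, then stimulated 18 hours at 37 degrees C with anti-CD3/anti-CD4 beads plus anti-CD28.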
Chronic BCR inh: inhibitors of chronic active B-cell receptor signaling | ABC-DLBCL IkBa-CBG/CBR reporter, luminescence ratio, 4 h | Potency, µM (doses to about 46.1 µM), actives largely listed as inhibitors | 0.05% of 340,000 active; active = well fitted inhibition curve with a large enough effect in the signal ratio, with a control signal flat, not every such curve was filed as active; inconclusive = small, poorly fitted or top-dose-only effect, or effect the other way, or a change in a side signal; the % refers to the signal ratio
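Cell line TMD8 (human ABC DLBCL), stably expressing tet-inducible CBG68-IkBa fusion and CBR; IMDM/0.5% FBS; cpd up to 46 uM; dox induction, 4 h, 37C/5% CO2; dual luminescence; green/red ratio; MG132 control.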
PTHR1 ag: agonists of human PTHR1 parathyroid hormone receptor. AID 743266. 0.075% of 410,000 active. Q03431. HEK293 GP2 PTHR1 cells, GloSensor cAMP luminescence, 1 h. Potency, µM (doses to about 115 µM), most hits filed as activators; note: nearly all actives have a fitted effect of over 55% in size
Target sequence (Q03431 whole entry, looked up): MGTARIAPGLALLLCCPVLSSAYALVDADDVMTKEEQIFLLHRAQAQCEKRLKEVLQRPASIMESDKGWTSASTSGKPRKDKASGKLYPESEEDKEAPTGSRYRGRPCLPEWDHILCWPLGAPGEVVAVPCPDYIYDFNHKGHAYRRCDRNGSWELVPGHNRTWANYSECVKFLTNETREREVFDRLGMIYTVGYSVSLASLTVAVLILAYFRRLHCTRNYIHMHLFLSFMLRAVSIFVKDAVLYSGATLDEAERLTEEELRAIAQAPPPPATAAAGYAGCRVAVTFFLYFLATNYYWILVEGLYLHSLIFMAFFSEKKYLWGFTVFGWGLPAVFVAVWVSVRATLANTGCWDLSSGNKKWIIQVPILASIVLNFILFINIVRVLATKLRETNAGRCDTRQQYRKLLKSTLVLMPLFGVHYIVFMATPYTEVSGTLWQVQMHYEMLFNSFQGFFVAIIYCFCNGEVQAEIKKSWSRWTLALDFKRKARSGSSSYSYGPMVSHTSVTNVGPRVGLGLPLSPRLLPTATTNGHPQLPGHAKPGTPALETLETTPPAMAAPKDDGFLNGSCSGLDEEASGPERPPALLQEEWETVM
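HEK-293-derived GP2 cells expressing PTHR1 and a GloSensor cAMP reporter, 3,000/well, plated overnight, given luciferin plus IBMX (each 0.5 mM as added) for 1 h at 37 °C, then compound for 1 h at 37 °C. Luminescence was read after 15 min at room temperature.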
Hits are given with their value; . = inactive; ? = inconclusive; / = no result shown. Sampled rows, rich in hits. Any-hit rate of the full collection: about 1.3%. Unless noted, calls come from the whole dose curve; as a rule, active = well fitted curve in the direction sought with a large enough effect; inconclusive = small, poorly fitted or top-dose-only effect, or another doubt; inactive = no such curve, though single readings can be large; an effect the other way counts as inactive or inconclusive.

SMILES	BRCA1 expr up	TCR activator	Mito fusion yeast	IL-2 act	Chronic BCR inh	PTHR1 ag
Cc1cc(C)cc(Oc2nc3c(C)cccn3c(=O)c2/C=C(\C#N)c2nc3ccccc3s2)c1	/	/	/	/	/	.
O=C(NC1CCCCC1)C(=S)NCCc1ccccc1	11µM	.	.	.	.	.
CCC1CCC(C(=O)NC(C(=O)NCCCN2CCCCC2C)C(C)C)CC1 (stereo not drawn)	.	.	.	.	.	.
O=c1cc(-c2ccccc2)[nH]c2ccccc12	.	.	.	.	11.2µM	.
Fc1ccc(-c2nc3ccc(Br)cn3c2Cc2cccc(F)c2)cc1	.	/	/	.	/	.
CC(C)c1ccc(NC(=O)COc2ccccn2)cc1	4µM	/	.	.	.	.
N=C1/C(=C/c2ccc(OCc3ccccc3)cc2)C(=O)N=C2SC(CC(=O)N3CCOCC3)=NN12	14.1µM	.	.	.	?	.
C(=N\N1CCN(c2ccccn2)CC1)/c1ccco1	.	.	.	.	.	.
COc1ccc(-c2csc(Nc3ncccc3C)n2)cc1OC	2.8µM	.	.	.	?	.
O=C(NCc1cccs1)c1cc(-c2ccccc2)on1	5µM	.	.	.	?	.
Cc1ccc(-c2n[nH]c(Cc3ccccc3)n2)cc1	5.62µM	.	.	.	.	.
O=c1c2cc(-c3ccccc3)sc2ncn1/N=C/c1ccco1	11.2µM	.	.	.	?	.
O=C(Nc1ccc(CN2CCOCC2)cc1)c1ccc(Cl)cc1	13µM	.	.	.	.	.
c1ccc(-c2cn(CC3CCCCC3)nn2)cc1	5.6µM	.	.	.	.	.
c1ccc(COc2ccc(OCCn3cncn3)cc2)cc1	.	.	.	.	.	.
COc1ccc(-c2nc(SCc3ccccc3)n(C(=O)c3ccco3)n2)cc1	?	.	.	.	?	.
COc1ccc(-c2csc(NC(C)=O)n2)cc1OC	.	.	.	.	?	.
CO/N=C\CC(=O)Nc1ccc(Oc2ccccc2)cc1	.	.	.	.	?	.
O=C(COc1ccc2c(c1)CCC2)N1CCc2ccccc21	10µM	/	.	.	?	.
CCCCNC(=O)CCC(=O)Nc1ccc2nc(N3CCOCC3)cc(C)c2c1	3.98µM	.	.	.	.	.
CC1CCCCC1NC(=O)c1ccc2c(c1)OCCO2 (stereo not drawn)	.	.	.	.	?	.
COc1cc(C(=O)Nc2nc3ccc(S(C)(=O)=O)cc3s2)cc(OC)c1C	.	.	.	.	?	.
O=C(Nc1nc(-c2cccc(Br)c2)cs1)Oc1ccccc1	?	.	.	.	?	.
Brc1ccc(-c2nc(-c3ccccc3)no2)o1	.	.	.	.	?	.
COc1ccccc1/C=C/C=N/n1c(-c2ccccn2)n[nH]c1=S	11µM	.	.	.	?	.
SMILES	BRCA1 expr up	TCR activator	Mito fusion yeast	IL-2 act	Chronic BCR inh	PTHR1 ag
COc1cc(NC(=O)c2cc3ccccc3cc2OC)ccc1NC(=O)c1cccs1	.	.	.	.	.	.
O=C(O)CC(NC(=O)C1CCCCC1)c1cc([N+](=O)[O-])ccc1Cl (stereo not drawn)	.	.	.	.	.	.
Cc1ccc(C)c(NC(=O)c2ccc3c(=O)n4c(nc3c2)CCC4)c1	4.47µM	.	.	.	.	.
O=C(c1ccncc1)N(c1ccc2oc3c(c2c1)CCCC3)S(=O)(=O)c1ccc(F)cc1	.	.	17.8µM	.	?	.
Cc1ccccc1N1C(=O)c2ccccc2N2C(=O)c3ccccc3C12 (stereo not drawn)	.	.	14µM	.	.	.
COc1ccc2cc(-c3csc(-c4cccnc4)n3)ccc2c1	?	.	.	.	.	.
Clc1ccc(-c2nnc(N3CCOCC3)o2)cc1	4µM	.	.	.	.	.
CCCCCn1cnc2sc(-c3ccccc3)cc2c1=O	5.01µM	.	.	.	?	.
CCn1c(SCC(O)c2ccccc2)nnc1-c1ccccc1 (stereo not drawn)	11µM	.	.	.	?	.
CC(=O)c1cc(NC(=O)c2cccc(C(F)(F)F)c2)c(=O)oc1/C=C/N(C)C	.	.	.	58	.	.
COc1ccc(CN(Cc2ccccc2)C(=O)Nc2ccccc2)cc1COc1ccc(NC(C)=O)cc1	.	/	/	/	/	/
COc1ccccc1C1CC(c2ccc(Br)cc2)=NN1C(=O)c1cccnc1 (stereo not drawn)	.	.	15.8µM	.	?	.
c1coc(CNc2ncnc3c2nc2n3CCCC2)c1	.	/	/	/	/	/
O=C(Cc1ccc(OCc2ccccn2)cc1)NO	.	/	/	/	/	/
COCC(C)NC(=O)c1cc(-c2cccc(OC)c2)on1 (stereo not drawn)	10µM	.	.	.	?	.
S=C(NCCc1ccccc1)NC1CCCCCC1	?	.	.	.	.	.
O=C(NCC(c1ccco1)N1CCCCC1)c1cc2c(s1)CCCC2 (stereo not drawn)	.	.	.	.	.	.
COc1ccc(NC(=O)c2cc3ccccc3[nH]2)cc1	?	/	.	.	?	.
Cc1ccc(-c2cn3nc(N4CCCC(C(=O)NCc5ccccc5F)C4)sc3n2)cc1 (stereo not drawn)	/	/	/	/	/	.
CC(C)(C)c1ccc(NC(=S)NCCc2ccccn2)cc1	.	.	.	.	.	.
COc1ccc(C(=O)NCCn2cc(SCC(=O)Nc3nnc(C)s3)c3ccccc32)cc1	13µM	/	/	.	/	.
Fc1ccccc1COc1ccc(-c2nnn(Cc3ccccc3F)n2)cc1	.	.	.	.	.	.
COc1ccc(-c2csc(-c3cccnc3)n2)cc1C	13µM	.	.	.	?	.
O=[N+]([O-])c1ccc2oc(/C=C/c3ccc(O)cc3)nc2c1	10µM	/	/	.	/	.
Cc1cc(/C=C2/NC(=O)NC2=O)c(C)n1-c1ccccn1	.	.	.	.	.	.
SMILES	BRCA1 expr up	TCR activator	Mito fusion yeast	IL-2 act	Chronic BCR inh	PTHR1 ag
O=C(Nc1sc(-c2ccccc2)cc1C(=O)O)c1ccccc1	11µM	.	.	.	?	.
N/C(=N\OC(=O)CSc1ccccc1)c1ccc([N+](=O)[O-])cc1	11µM	.	.	.	.	.
Cc1ccc2c(c1)cc1c(=O)[nH]ncn12	11.2µM	.	.	.	.	.
COc1ccccc1/C=C/C=N/n1c(-c2cc(C)[nH]n2)n[nH]c1=S	.	.	.	.	.	.
O=C(NC1=NCCS1)c1ccc(C(F)(F)F)cc1	4µM	.	.	.	?	.
CCCCNC(=O)c1onc(CSc2cc(C)cc(C)c2)c1C(=O)NCCCC	.	.	/	.	/	.
COc1cc(OC)c(C2CC(=O)N3CN(c4ccc(C)cc4)CSC3=C2C#N)cc1OC (stereo not drawn)	6.3µM	.	.	.	.	.
